Shown are actives, neighbours in structure and some others; about 5.8% of the full set was active somewhere.
VP16 counter: Gal4-VP16 reporter inhibition counter-screen | Drosophila S2 Gal4-VP16 UAS-luciferase, luminescence, 20 h | actives 3.5% (n = 310,000) | Potency, µM (top dose mostly 53.6 µM), for the others: at the highest dose activity, negative = inhibition, actives largely listed as inhibitors;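 also: Gal4-VP16 expression switched on by copper sulfate through the metallothionein promoter; potency is read from the fitted curve at half-maximal effect; % is scaled to controls: 0 for no effect and ±100 for the full control effect; nearly all actives have a fitted effect of over 50% in size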
RORg inh: inhibitors of mouse ROR gamma transcriptional activity; Potency, µM (top dose mostly 53.6 µM), inactives show top-dose activity change, negative = inhibition, actives largely listed as inhibitors; P51450; Drosophila S2 Gal4-RORgamma UAS-luciferase reporter, 20 h; actives 5.4% (n = 310,000); also: potency is read from the fitted curve at half-maximal effect; % is scaled to controls: 0 for no effect and ±100 for the full control effect; nearly all actives have a fitted effect of over 60% in size
Target sequence (P51450 whole entry, looked up, the tested form may be a part): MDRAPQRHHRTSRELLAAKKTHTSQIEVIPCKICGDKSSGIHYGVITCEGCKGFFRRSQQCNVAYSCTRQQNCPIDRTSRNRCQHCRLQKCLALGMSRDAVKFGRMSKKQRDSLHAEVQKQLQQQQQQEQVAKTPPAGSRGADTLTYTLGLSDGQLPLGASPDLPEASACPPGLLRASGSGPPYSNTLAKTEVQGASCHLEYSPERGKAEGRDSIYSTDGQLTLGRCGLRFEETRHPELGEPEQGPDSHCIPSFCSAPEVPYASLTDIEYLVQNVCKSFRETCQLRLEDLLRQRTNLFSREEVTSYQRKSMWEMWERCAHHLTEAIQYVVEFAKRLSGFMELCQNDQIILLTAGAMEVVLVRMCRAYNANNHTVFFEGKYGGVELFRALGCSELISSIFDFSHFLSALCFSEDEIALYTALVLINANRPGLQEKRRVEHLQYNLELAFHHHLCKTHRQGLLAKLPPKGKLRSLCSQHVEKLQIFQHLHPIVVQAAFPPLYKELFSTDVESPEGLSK
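Stably transfected Drosophila Schneider cells are the test system, with ROR gamma fused to Gal4 and luciferase under UAS control; luminescence is read after 20 hr of 700 uM copper sulfate induction at ambient temperature.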
uPA surface inh: inhibitors of cell surface uPA generation; AID 540303; Potency, µM (titrated, usually from 38.3 µM), without a hit: top-dose activity change, negative = inhibition, usual class: inhibitors; actives 0.31% (n = 330,000); cell surface uPA generation assay, qHTS; active = well fitted inhibition curve with a large enough effect; inconclusive = small, poorly fitted or top-dose-only effect; inactive = no such curve, though single readings can be large or run the other way; tested in mouse RAW 264.7 cells; also: potency is read from the fitted curve at half-maximal effect; % is scaled to controls: 0 for no effect and ±100 for the full control effect; nearly all actives have a fitted effect of over 55% in size
TRPV1 agonist: human TRPV1 agonism. Q8NER1. TRPV1-expressing cells, Fluo-8 calcium influx, agonist mode. activation, % at 8.33 µM. actives 0.19% (n = 320,000). AID 540275; in the data active = activation above about 80%; inconclusive = between about 30% and that limit; also: 0% is about no effect
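TRPV1-expressing cells were cultured overnight at 35.5C and loaded with Fluo-8 calcium dye for 40 to 90 min at room temperature. After a 10 s baseline, compound was added and calcium influx was read kinetically for 3 min (ex 480/em 520 nm).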
TRPV1 potentiator: human TRPV1 potentiation. potentiation, % at 8.33 µM. Q8NER1. actives 0.02% (n = 320,000). TRPV1-expressing cells, Fluo-8 calcium influx, capsaicin EC20 potentiation; in the data active = potentiation above about 80%; inconclusive = between about 30% and that limit; also: 0% is about no effect
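Cells expressing TRPV1 were dye-loaded with Fluo-8 and read kinetically: 10 s baseline, 3 min after compound (agonist portion), then 2 min after EC20 capsaicin (allosteric enhancer portion). Calcium-bound dye fluorescence at 480/520 nm.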
Starred values were filed as active, the others as inactive; u = inconclusive; x = not tested or not shown; ! = not confirmed by another sample; [ ] = another dose, or the depositor's remark. Unless noted, calls follow the shape of the dose curve; as a rule, active = well fitted curve in the direction sought with a large enough effect; inconclusive = small, poorly fitted or top-dose-only effect, or another doubt; inactive = no such curve, though single readings can be large; an effect the other way counts as inactive or inconclusive.

SMILES | VP16 counter | RORg inh | uPA surface inh | TRPV1 agonist | TRPV1 potentiator
CCc1ncnc2cc(OC)c(OC)cc12 | -1% | 1% | x | x | x
COc1ccc(-c2oc3ncnc(NCCCN4CCOCC4)c3c2-c2ccc(OC)cc2)cc1 | 16µM* | u | -4% | 4 | -3
Cc1ccc(C(C)C)c(OCCNC(=S)Nc2cccc3ccccc23)c1 | 3.2µM* | 1.3µM* | x | 11 | u
O=C(COc1ccc(Cl)cc1)Nc1cccc(-c2ccc(N3CCOCC3)nn2)c1 | x | x | -11% | -6 | 12
CN1CCc2cc3c(cc2[C@@H]1[C@@H]1C(=O)Oc2c1ccc1c2OCO1)OCO3 | 0% | 21% | x | x | x
CCOC(=O)c1ccc(NC(=S)NCc2ccco2)cc1 | -22% | 10µM* | 11% | u | -15
O=C1/C(=C/c2cccnc2)SC(=S)N1CC1CCCO1 (stereo unspecified) | 6% | 10µM* | -13% | 12 | -15
CCOC(=O)C1(CCc2ccccc2)CCN(C(=O)[C@@H]2C[C@@H](C)NC(=S)N2)CC1 | u | 11µM* | -3% | 7 | -6
CCOC(=O)c1c(NC(=S)Nc2ccc(OC)cc2)sc2c1CCC2 | -4% | u | 0% | -1 | 3
Oc1c(Br)cc(/C=N/n2c(-c3ccccc3)n[nH]c2=S)c(Br)c1O | u | u | x | 3 | u
CC1CN(C(=S)Nc2ccc(SC(F)F)cc2)CC(C)O1 (stereo unspecified) | -8% | 11µM* | 1% | 22 | -17
CC(=O)c1cccc(NC(=S)NC(=O)c2ccccc2Br)c1 | -84% | 11µM* | -1% | 12 | 2
CCOc1ccc(CN(C)C(=O)c2ccc(NC(=O)CC3SC(N4CCCC4)=NC3=O)cc2)cc1 (stereo unspecified) | -12% | 24% | -1% | -3 | 2
CCc1cc(-c2n[nH]c(C)c2-c2nc3ccccc3n2C)c(O)cc1O | 2% | -3% | -14% | -1 | 3
N#Cc1nc(NCCCCO)nc(Nc2ccccc2)n1 | 6% | x | x | x | x
COc1ccc(CCNc2c(N)n(Cc3ccccc3)c(=O)[nH]c2=O)cc1OC | 7% | -15% | -5% | -1 | 4
CCOC(=O)c1[nH]c2c(c1C)C(=O)CC(c1ccc(F)cc1)C2 (stereo unspecified) | u | u | 1.3µM* | 1 | -1
Nc1c(-c2ccc(Cl)cc2)cnc2ncnn12 | -11% | 3% | -1% | -3 | 17
C[C@H](CO)N1C[C@H](C)[C@@H](CN(C)Cc2ccc3c(c2)OCO3)Oc2c(NS(=O)(=O)c3cn(C)cn3)cccc2C1=O | x | x | 0% | x | x
CCCn1c(NC(=O)C2CCN(C(=O)c3ccc(F)cc3)CC2)nc2ccccc21 | 8.9µM* | 7.1µM* | -2% | 2 | 1
COc1cccc(C(=O)Nc2ccc(-c3nc4ccccc4o3)c(O)c2)c1 | 7.1µM* | 5µM* | 5% | 0 | 0
CCCCC1(Cc2ccc([N+](=O)[O-])cc2)C(=O)N(c2ccccc2)N(c2ccccc2)C1=O | 7.1µM* | u | -14% | 25 | -4
COc1cc(C)c(NC(=S)Nc2ccc(C)c(Cl)c2)cc1OC | u | 11µM* | 3% | 5 | 16
Cc1cnc(NC2=NCCC2)s1 | u | 7.1µM* | -2% | 0 | -4
O=C1[C@H]2[C@H]3[C@H](O)[C@H](O)C/C(=N/OC[C@@H](O)COCc4ccco4)[C@@H]3CC[C@@H]2C(=O)N1Cc1ccc2c(c1)OCO2 | 0%[10 µM] | 6%[10 µM] | x | x | x
SMILES | VP16 counter | RORg inh | uPA surface inh | TRPV1 agonist | TRPV1 potentiator
CC(C)CCN1CC(O)=C(c2nc3ccccc3[nH]2)C1=N | u | u | x | u | -14
c1ccc(-n2nnnc2Oc2cccc3cccnc23)cc1 | 4.5µM* | 7.1µM* | 5% | 0 | 13
CCCn1c(C)nc2c(NCCN3CCCCC3)nc(C)nc21 | -4% | -1% | x | x | x
CO[C@@H]1COC(=O)[C@H]2CCCN2C(=O)C/C=C\[C@@H](C)[C@H](OC)COC(=O)[C@H]2CCCN2C(=O)C/C=C\[C@H]1C | 4%[10 µM] | -15%[10 µM] | x | x | x
COc1ccccc1-c1nccc(Nc2ccc(F)cc2)n1 | 6% | 6% | x | x | x
COc1cccc(Nc2nc3ccc(OC)cc3s2)c1 | u | 11µM* | -2% | 28 | -20
NC(=S)NN=C1c2ccccc2-c2c(F)c(F)c(F)c(F)c21 | x | x | -4% | x | x
Cc1cccc(N2CCN(C(=O)[C@H](C)N3C(=O)C4CC=CCC4C3=O)CC2)c1C (stereo partly specified) | x | x | -1% | x | x
COc1ccc(Cl)cc1C(=O)NNC(=S)NC(=O)c1ccc(F)c(F)c1 | 11µM* | 7.1µM* | 1% | 10 | -11
O=C(CNC(=O)c1cccs1)c1ccc(Cl)cc1 | -21% | -41% | 0% | 23 | -22
Cc1ccc(S(=O)(=O)N(C)c2nc3ccccc3[nH]c2=S)cc1 | -10% | 4.5µM* | 2% | 0 | 6
CC(=O)Nc1c(I)c(C(=O)O)c(I)c(N(C)C(C)=O)c1I | 1% | -31% | x | x | x
COCCn1c(=S)[nH]c2sc3c(c2c1=O)CCCC3 | 2.2µM* | 4µM* | 0% | -2 | 7
O=C(/C=C/c1ccc(O)cc1)c1ccc(O)cc1O | u | 1.8µM*! | 13% | 0 | 9
CCOc1cccc2sc(Nc3nc4ccc(NC(C)=O)cc4s3)nc12 | 4µM* | 3.5µM* | -17% | -3 | 9
CSc1nnc(-c2cc(C)on2)n1-c1ccccc1 | -10% | -4% | 4% | 0 | 4
CCOC(=O)c1c(NC(=S)NC)sc2c1CC(C)(C)SC2 | 0.89µM* | 0.4µM* | -1% | 2 | -4
CCc1ccc(CNC(=O)Cn2nc(-c3ccc(C)cc3)ccc2=O)cc1 | 0% | 40% | x | 5 | -3
COc1cccc(-c2nc(-c3ccccn3)no2)c1OC | 0% | 0% | -4% | -25 | -5
CC(Sc1nc2ncc(Cl)cc2[nH]1)C(=O)Nc1ccc(C(N)=O)cc1 (stereo unspecified) | x | x | 12% | 2 | 18
Cc1cc(C)nc(SC2CC(=O)N(c3ccc(Br)cc3)C2=O)n1 (stereo unspecified) | 7% | 25% | 1% | -2 | -3
CC1CC(CCC(=O)NC(=S)Nc2ccc(Cl)cn2)C(=O)O1 (stereo unspecified) | -27% | 11µM* | 1% | 1 | -4
O=c1[nH]c(/C=C/c2ccccc2Cl)nc2ccccc12 | 15% | -4% | u | -3 | 5
Cc1sc2ncnc(Nc3ccc(O)cc3)c2c1C | 0% | -26% | -3% | x | x
